The results in this text go back to PubChem BioAssay AID2283234 (EPA ToxCast).

Inconclusive results are not listed. Activity calls are given as the source filed them. The calls were made as follows: active = hit-call score of the fitted dose curve at least 0.9, where 1 is the maximum; inconclusive = response in the unintended direction; inactive = score below 0.9.

As a reminder, the AC50 is the concentration at which the activity in the assay is half-maximal.

In the assay the target is human Dual Specificity Styrosine-Phosphorylation-Regulated Kinase 1A (DYRK1a), DYRK1A (gene 1859) (UniProt Q13627). Kind of assay: NVS_ENZ_hDYRK1a: NovaScreen (NVS) Enzymatic Assay for human Dual Specificity Styrosine-Phosphorylation-Regulated Kinase 1A (DYRK1a). Here is the method:
NVS_ENZ_hDYRK1a is a biochemical, single-readout assay that uses extracted gene-proteins in a cell-free assay. Measurements were taken 1 hour after chemical dosing in a 96-well plate.NVS_ENZ_hDYRK1a is one of one assay component(s) measured or calculated from the NVS_ENZ_hDYRK1a assay. It is designed to make measurements of enzyme activity, a form of enzyme reporter, as detected with fluorescence intensity signals by Fluorescence and electrophoretic mobility shift technology.Data from the assay component NVS_ENZ_hDYRK1a was analyzed into 1 assay endpoint. This assay endpoint, NVS_ENZ_hDYRK1a, was analyzed in the positive analysis fitting direction relative to DMSO as the negative control and baseline of activity. Using a type of enzyme reporter, loss-of-signal activity can be used to understand changes in the enzymatic activity as they relate to the gene DYRK1A. Furthermore, this assay endpoint can be referred to as a primary readout, because this assay has produced multiple assay endpoints where this one serves a enzymatic activity function. To generalize the intended target to other relatable targets, this assay endpoint is annotated to the kinase intended target family, where the subfamily is dual-specific kinase.
Binding assays used specific radioligands (tritiated, iodinated) with non-radioactive competitive displacement ligands in agonist or antagonist protocols (as indicated) and various reference compounds and inhibitors to titrate specific binding to receptors and transporters. Most enzyme assays (CYPs, kinases, phosphatases, proteases, HDACs) used recombinant protein and specific substrates (fluorescence mostly, some colorimetric and radioactive) and inhibitors, followed by a biochemical separation of substrate and product. All assays for the biochemical HTS were initially run in duplicate at a single concentration (10 uM for CYP450 assays and 25 uM for all others). […] Each assay was run with positive and negative controls, and concurrent controls on every plate. The follow-up (secondary) screen tested active chemical-pairs in concentration series, as well as a few additional assays not tested in the primary screen, some selected negative inactives, and several cases re-run in the concentration series for confirmatory purposes.
In the case of `O=C(O)C1(C(=O)Nc2ccc(Cl)cc2Cl)CC1`, the AC50 is 5.11 µM (active).
For `CC(C)(C)[C@@H](O)[C@@H](Cc1ccc(Cl)cc1)n1cncn1`, the molecule was classed as inactive.
In the case of `N#CSCSc1nc2ccccc2s1`, the molecule was called inactive.
With `S=C(S)NCCNC(=S)S.[Mn+2].[S-]C([S-])=NCCN=C([S-])[S-].[Zn+2]`, the half-maximal activity concentration (AC50) is 1.39 µM (active).
As for `S=C([S-])NCCNC(=S)[S-].[Mn+2]`, the half-maximal activity concentration (AC50) was 6.02 µM (active).
